Compound activity as filed in PubChem.
Hits are enriched below; roughly 1.6% of the tested compounds scored in any of these assays.
KCNQ2 enhance – potentiators of rat KCNQ2 potassium channel | O88943 | CHO-K1 KCNQ2, FluxOR thallium flux fluorescence; stronger effect = higher value | B-score at 10 µM | 0.54% of 310,000 active | AID 2239;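 active = fluorescence ratio B-score at least 3 SD of library B-scores, with initial fluorescence B-score within 3 of them, cut at about 5.3 in these data; same plate scores as AID 2156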;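 note: B-score of peak minus minimum over baseline fluorescence ratio after K+ and Tl+ stimulus; positive B-score means potentiation of KCNQ2 with more thallium influx and brighter signal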
Target sequence (O88943 whole entry, looked up): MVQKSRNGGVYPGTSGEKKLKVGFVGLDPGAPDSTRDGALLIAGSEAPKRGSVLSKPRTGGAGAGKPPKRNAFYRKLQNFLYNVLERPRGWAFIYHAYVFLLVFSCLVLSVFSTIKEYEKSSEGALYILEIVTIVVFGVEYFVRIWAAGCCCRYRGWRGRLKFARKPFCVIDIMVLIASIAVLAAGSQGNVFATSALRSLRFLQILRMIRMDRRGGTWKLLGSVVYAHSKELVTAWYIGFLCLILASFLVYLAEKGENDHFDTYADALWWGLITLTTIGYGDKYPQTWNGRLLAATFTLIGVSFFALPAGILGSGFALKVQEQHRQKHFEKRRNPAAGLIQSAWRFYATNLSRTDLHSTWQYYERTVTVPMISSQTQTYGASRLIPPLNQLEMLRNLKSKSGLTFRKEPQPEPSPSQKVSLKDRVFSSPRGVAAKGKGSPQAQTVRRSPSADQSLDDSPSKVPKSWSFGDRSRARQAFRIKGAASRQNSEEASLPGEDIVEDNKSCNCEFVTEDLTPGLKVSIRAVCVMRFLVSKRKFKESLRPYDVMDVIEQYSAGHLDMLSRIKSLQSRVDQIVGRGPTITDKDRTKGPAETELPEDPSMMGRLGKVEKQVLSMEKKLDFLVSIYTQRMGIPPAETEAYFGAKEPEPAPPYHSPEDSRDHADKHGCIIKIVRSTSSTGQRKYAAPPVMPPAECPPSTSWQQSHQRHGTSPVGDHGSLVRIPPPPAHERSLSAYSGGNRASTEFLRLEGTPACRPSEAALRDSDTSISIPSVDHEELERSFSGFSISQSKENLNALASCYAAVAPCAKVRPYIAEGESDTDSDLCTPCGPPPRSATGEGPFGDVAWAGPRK
KCNQ2 inh – blocks the rat KCNQ2 potassium channel | B-score at 10 µM | 1.1% of 310,000 active | O88943 | AID 2156 | CHO-K1 KCNQ2, FluxOR thallium flux, 20 min; stronger effect = lower value;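 active = fluorescence ratio B-score at most minus 3 library SDs, with starting brightness B-score within 2 library SDs, cut at about -5.5 in these data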
Starred values were filed as active, the others as inactive; i = inactive; . = no result given.

SMILES | KCNQ2 enhance | KCNQ2 inh
CCCn1c(O)c(N=NC(=O)c2ccco2)c2ccccc21 | 11* | i
CCOc1ccccc1NC(=O)c1nc(S(=O)(=O)Cc2cccc(C)c2)ncc1Cl | 0.76 | i
CCOC(=O)C1=C(COC(=O)c2ccc(Br)o2)NC(=O)NC1C (stereo not given) | 0.28 | i
COc1ccc(C(=O)NNC(=O)COc2ccc(Cl)cc2C)cc1S(=O)(=O)N1CCOCC1 | -5.6 | -5.6*
Cc1ccc(OCC(=O)NC2CCCc3ccccc32)c(C)c1 (stereo not given) | . | i
CCC(C(=O)N1CCN(c2ccccc2OC)CC1)c1ccccc1 (stereo not given) | . | i
CC1CN(c2ccc(Cl)cc2[N+](=O)[O-])CCN1S(C)(=O)=O (stereo not given) | . | i
COc1ccc(C2c3c(oc4ccc(Cl)cc4c3=O)C(=O)N2CCN2CCOCC2)cc1 (stereo not given) | -6.6 | -6.6*
CC(NC(=O)Nc1ccc(Cl)cc1)C1CCCO1 (stereo not given) | . | i
CCc1ccc(C(C)NC(=S)NCc2ccc(F)cc2)cc1 (stereo not given) | 4.6 | i
Cc1ccc(NC(=O)c2ccccn2)c(Br)c1 | . | i
O=C1C=CC(=O)N1N(c1ccccc1)c1ccccc1 | -6.2 | -6.2*
CC(=O)Nc1ccc(N(CC(=O)NC2CCCCC2)C(=O)Cn2nnc(-c3ccccc3)n2)cc1 | 0.58 | i
C/C(=N\NC(=O)c1cc(-c2cccc([N+](=O)[O-])c2)n[nH]1)c1ccccc1O | . | i
CCCCC(=O)OCc1nc(N)nc(Nc2ccccc2C)n1 | 1.1 | i
COc1cc(C)c(S(=O)(=O)NOCc2ccc([N+](=O)[O-])cc2)c(C)c1C | 0.57 | i
CC1(C)Cc2c(sc(NC(=O)C3CC(Cl)=CCC3C(=O)O)c2C#N)CO1 (stereo not given) | . | i
O=c1c2c(-c3cccs3)csc2ncn1/N=C/c1ccccn1 | . | i
CN(CCCN1CCCCC1)C(=O)c1cc(COc2ccc(F)cc2F)on1 | 1.4 | i
COc1ccc(OCc2nnc(SCC(=O)N3C(C)CCCC3C)o2)cc1 (stereo not given) | 0.06 | i
O=C(CSCc1ccc(Cl)cc1)NN=C1CCCC1 | 6.8* | i
COc1ccc2[nH]cc(CCNC(=O)C3CCCCC3)c2c1 | . | i
CC(C)C(CCNC1CCN(C)CC1)c1ccc(Cl)cc1 (stereo not given) | . | i
CCOC(=O)Cn1c(=NC(=O)CSC(C)=O)sc2ccccc21 | -6.8 | -6.8*
Cc1nc2c(c(C)nn2-c2ccccc2)c(C)c1CCC(=O)Nc1ccc(CN2CCCC2)cc1 | -6.1 | -6.1*
SMILES | KCNQ2 enhance | KCNQ2 inh
Cc1cc(NS(=O)(=O)c2ccc(Nc3nc(-c4sc(NC(=O)c5ccccc5)nc4C)cs3)cc2)no1 | -13 | -13*
Cc1cc(C)n(-c2nc3ccccc3nc2N2CCC(C)CC2)n1 | -6.8 | -6.8*
COc1ccccc1N1C(=O)CC(N2CCN(c3ccc(Cl)cc3)CC2)C1=O (stereo not given) | 1 | i
COc1ccccc1N1CC=C(c2cccc([N+](=O)[O-])c2)NC1=O | 0.14 | i
CC(C)Cc1cc(C(C)(C)C)ccc1OC(=S)N(C)C | -7.8 | -7.8*
Cc1cc(C)c(S(=O)(=O)N(C)CC(N)=O)c(C)c1 | -5.6 | -5.6*
O=C(NC(=S)Nc1cccc(Cl)c1N1CCCCC1)c1cccs1 | 2.2 | i
CC(=O)Nc1ccc(C(=O)NCC2CCCCC2)cc1 | 0.11 | i
COCCN(C(=O)CSc1nnc(-c2cccc(F)c2)n1N)c1c(N)n(CC(C)C)c(=O)[nH]c1=O | . | i
Cc1ccc(NC(=O)c2cc(-c3ccccc3)nn2-c2ccccc2)cc1 | -5.7 | -5.7*
O=C(CN1CCOCC1)NN1CC(=O)N(c2ccc(Cl)cc2)CC1=O | . | i
Cc1ccc(OC(=O)c2ccc(Cl)c([N+](=O)[O-])c2)cn1 | 0.09 | i
c1ccc(-c2nc3c4ccccc4ccn3c2CN2CCCCC2)cc1 | -5.6 | -5.6*
CCOc1cc(NC(=S)Nc2ccccc2OC)c(OCC)cc1NC(=O)c1ccccc1C | -5.7 | -5.7*
O=C(C1=C[C@@H](C2CC2)C[C@@H](OCCCCO)O1)N1CCN(Cc2ccccc2)CC1 | . | i
FC(F)(F)c1cccc(OCC2CNC(=S)O2)c1 (stereo not given) | 0.83 | i
C=CCNc1nc(C(=O)OCC(=O)c2ccc(Cl)cc2)cs1 | . | i
COc1ccc(-c2cc3nc(C)cc(N4CC(C)CC(C)C4)n3n2)cc1 (stereo not given) | -6 | -6*
NC(=O)CSc1nnc(COc2cccc3ccccc23)o1 | 1.1 | i
O=C(CCN1CCN(C(=O)c2ccccc2)CC1)c1ccc(Br)cc1 | -9 | -9*
N#CC1=C(SCC(=O)NCc2ccccc2)NC(=O)CC1c1ccco1 (stereo not given) | 0.02 | i
Cn1nnc(NC(=S)NC(=O)c2cccc3c(Cl)cccc23)n1 | . | i
Cc1cc(=O)c2cc(Br)ccc2n1CC(=O)NCc1ccccc1 | -8.3 | -8.3*
O=S(=O)(NCCN1CCOCC1)c1ccc(-c2ccc(S(=O)(=O)NCCN3CCOCC3)cc2)cc1 | . | i
Cc1occc1C(=O)N1CCCC(N2CCN(c3cccc(Cl)c3)CC2)C1 (stereo not given) | . | i
SMILES | KCNQ2 enhance | KCNQ2 inh
Cc1cccc(OCC(=O)Nc2cccc(-c3nnc(-c4ccccc4)o3)c2)c1C | 0.59 | i
COc1cccc(CN2CC(C(=O)N(C)C3CCOCC3)CCC2=O)c1 (stereo not given) | 1.7 | i
CCOC(=O)C1CCN(C(=O)c2ccc3c(=O)n4nc(Nc5cc(C)ccc5C)sc4nc3c2)CC1 | -5.8 | -5.8*
COc1ccc(CCNC(=O)CN2CCCc3ccccc32)cc1OC | . | i
Fc1ccccc1Cc1noc(CN2CCN(c3ccc(Cl)cn3)CC2)n1 | -5.6 | -5.6*
CCN1C(=O)N[C@@H](c2cccc(F)c2)C(C(=O)OC)=C1C | 0.13 | i
CC1(C)CC(c2nc(-c3ccc(Cl)cc3)cs2)CCS1 (stereo not given) | -6.4 | -6.4*
COc1cc(C2CC(=O)c3c(O)cc(O)cc3O2)ccc1O (stereo not given) | . | i
O=C(Nc1ccc2[nH]c(=S)sc2c1)c1ccccc1 | 16* | i
COc1cccc(C(C)NC(=O)c2ccncc2)c1 (stereo not given) | . | i
COc1ccccc1C(=O)NC(=S)Nc1cccc2cc(O)ccc12 | -7.9 | -7.9*
COc1ccc(C(C)=O)cc1COC(=O)c1cc(=O)c2ccccc2o1 | 0.37 | i
COc1ccc(C(=O)NN/C(C)=C/C(=O)C(F)(F)C(F)(F)C(F)(F)F)cc1 | 10* | i
O=c1c2ccccc2[nH]c(=S)n1C1CCCCC1 | . | i
CCOC(=O)c1ccc(NC(=O)COc2ccccc2CNCCc2ccccc2)cc1 | -6.8 | -6.8*
Cc1nc(C(=O)Nc2cc(Cl)ccc2Cl)nn1-c1cc(OC(C)C)c(Cl)cc1Cl | -6.4 | -6.4*
COC(=O)c1nc(N)sc1-c1ccc(Cl)c(Cl)c1 | . | i
CCOC(CCNC(=O)c1cc(-c2cccs2)nc2ccccc12)OCC | . | i
